Assay results as given in ChEMBL document CHEMBL4513216, “Probing the Open Global Health Chemical Diversity Library for Multistage-Active Starting Points for Next-Generation Antimalarials” (ACS Infect Dis, 2020).
About 2,700 (4%) of roughly 68,000 compounds showed an effect of 50% or more. This is one part of a sample in which strong results are shown more often than they occur.

These molecules were tested on Plasmodium berghei (assay: Screen against P. berghei liver stage (PbLuc), transformed with Luciferase, at 2uM). Details: tested at 2 uM.
Format: functional, HepG2

| Compound | INHIBITION [%] |
| --- | --- |
| O=C(c1cccc(Cl)c1)N1CC[C@H]2[C@H]1CCN2CC1CCOCC1 | 49.03 |
| CN(C)C(=O)N1CCN(C)c2ncccc2C1 | 47.25 |
| COc1ccc(-c2nnsc2C(=O)N2CCSCC2)cc1 | -20.55 |
| CSc1nc2ncc3c(=O)n(CCN4CCCCC4)ccc3n2n1 | 8.9 |
| Cc1ccc2cc(CN(C)Cc3nccs3)c(=O)[nH]c2c1 | -0.38 |
| Cc1nc(CNC(=O)NC(C)c2ccc3c(c2)OCCCO3)cs1 (stereo not given) | -10.62 |
| Cc1nc(C)n(CC2CCCN(Cc3cn4c(C)cccc4n3)C2)n1 (stereo not given) | 60.64 |
| CC(NC(=O)N1CCC2(C1)OCCO2)c1cccc(Cl)c1 (stereo not given) | 22.12 |
| Cn1nc(C(C)(C)C)cc1NC(=O)Cn1ccnc1 | -24.02 |
| O=C(CCc1ccccc1F)NS(=O)(=O)c1ccc2c(c1)OCCO2 | 7.71 |
| CCc1n[nH]c(C2CN(C(=O)CCn3ccccc3=O)CCO2)n1 (stereo not given) | -27.5 |
| Cc1ccc(N2CCO[C@H]3CN(Cc4ccccn4)C[C@H]32)nn1 | 4.99 |
| CC(NCc1cnc(N2CCOCC2)nc1)c1ccc(Cl)s1 (stereo not given) | -62.93 |
| Cc1noc(C)c1NC(=O)NC1CCN(C(=O)OC(C)(C)C)CC1 | 11.92 |
| CCCOCCN1CCC2(CC1)CC(=O)N(Cc1cc(F)cc(F)c1)C2 | 7.13 |
| CCN(CC)S(=O)(=O)N1C[C@H]2CC[C@@H](C1)N(Cc1cscn1)C2=O | 31.51 |
| CCN(C(C)c1cccc(O)c1)S(=O)(=O)c1cccnc1 (stereo not given) | 52.83 |
| NCC1(c2cccc(C(F)(F)F)c2)CCCC1 | 23.45 |
| Cc1cc(C(=O)NCC2COCc3c(C)nnn3C2)no1 (stereo not given) | 14.39 |
| CCc1nn(C)c(CC)c1CNC(=O)Nc1cccc2c1CCN2C | -1.56 |
| CCC(CO)NC(=O)c1cc(COc2ccc(OC)cc2Cl)[nH]n1 (stereo not given) | 45.82 |
| Cn1cccc1C(=O)N1CCC2(CCN2c2ncccn2)C1 (stereo not given) | 27.42 |

| Compound | INHIBITION [%] |
| --- | --- |
| Cc1c(Cl)cccc1N1CC(c2nnc(N)s2)CC1=O (stereo not given) | 8.41 |
| Cc1nc(Nc2nccs2)cc(C2CCCN2)n1 (stereo not given) | -26.8 |
| Cc1nc(-c2ccncc2)ncc1C(C)NC(=O)CN1CCCC1=O (stereo not given) | 28.62 |
| CCc1nc(C2CCCN2Cc2nc3ccccc3o2)no1 (stereo not given) | -32.11 |
| CNc1cc(C(=O)N2CCOC(C(=O)NC3CCCC3)C2)ccn1 (stereo not given) | -5.76 |
| CCc1ccc2c(C3CN(S(C)(=O)=O)C3)ncn2c1 | 28.81 |
| CC(COCC(F)(F)F)NC(=O)c1ccc(-c2ccco2)[nH]c1=O (stereo not given) | 69.67 |
| Cc1ccc(NC(=O)C2CSCN2C(=O)c2cnccn2)c(C)c1 (stereo not given) | 51.21 |
| Cc1cc(C)n(CC2CCCN2CC(=O)Nc2nncs2)n1 (stereo not given) | 37.08 |
| Cc1ccc(C(=O)NC2CCCN(C)C2)c(=O)[nH]1 (stereo not given) | 52.84 |
| CCCc1nc(CN2CCCC2c2cnn(C)c2)cs1 (stereo not given) | 58.52 |
| COc1ccc(Br)c(C(=O)NCC2CC2)c1 | 9.21 |
| O=C(c1cccnc1)N1CCCC1c1cc[nH]n1 (stereo not given) | 40.31 |
| Cc1ccc(Nc2nccc(C3CCN(CC(N)=O)C3)n2)nc1 (stereo not given) | 85.75 |
| NC(=O)c1nc(COc2ccc3c(c2)OCO3)no1 | 54.49 |
| CS(=O)(=O)c1cn[nH]c1C1CCCN1C(=O)c1cccnc1 (stereo not given) | 10.3 |
| CN(CCc1ccccc1)C(=O)c1cc(CN2CCC(O)CC2)on1 | -10.41 |
| CCc1nnc(SCc2nonc2C)n1C1CC1 | -11.87 |
| O=c1c(-c2ccnc(NC3CCCCC3)n2)cnc2sc(Cl)cn12 | 10.83 |
| O=S(=O)(CC1CC1)c1ncc(CN2CCOCC2)n1CC1CCCO1 (stereo not given) | 3.49 |
| CCNC(=O)[C@@H]1C[C@H](NC(=O)Cn2ccnc2)CN1Cc1ccsc1 | -35.46 |
| O=C(c1c[nH]c(=O)[nH]1)N1CCc2ccccc21 | -63.68 |

| Compound | INHIBITION [%] |
| --- | --- |
| O=C(O)c1c(NC2CCC2)ncc2c1CCN(C1CCOC1)C2 (stereo not given) | 45.12 |
| Cc1cnccc1CN1Cc2ccccc2OC2(CCC(CO)CC2)C1 (stereo not given) | 19.76 |
| Cc1cc2ncc(C(C)NCc3cccnc3)c(C)n2n1 (stereo not given) | 19.6 |
| CN(C)c1ccc(CNC(=O)NCCc2ccccn2)cn1 | 11.2 |
| CNC(=O)[C@@H]1C[C@H](N)CN1S(=O)(=O)c1cc(C)c(Cl)cc1C | 25.45 |
| CN(Cc1cccc(C#N)c1)C(=O)C1CC(c2cccc(F)c2)=NO1 (stereo not given) | 17.47 |
| Cc1ccc(Cl)cc1NC(=O)Cn1cc(C(=O)O)ccc1=O | 22.4 |
| CNS(=O)(=O)CCCn1nnc(-c2ccc(F)c(C)c2)n1 | 31.66 |
| NC1CCc2nc(-c3cccnc3)nc(Nc3ccc(F)cc3)c2C1 (stereo not given) | -13.75 |
| CNc1nc(C(=O)N2CCN(c3cc(C)nc(C)c3)CC2)cs1 | 7.64 |
| NC(=O)CC1CCN(C(=O)c2csc(-c3ccccc3F)n2)CC1 | 51.96 |
| CCC(=O)N1CCN(C(=O)CCn2cccn2)CC1 | -27.69 |
| CC(=O)N1CCC2(CC1)COCCN2CCN(C)C | 0.04 |
| CCN1CCOC(CNCc2cccc(OCc3ccccn3)c2)C1 (stereo not given) | 3.06 |
| Cc1ccc(C(=O)N(C2CC2)C2CC(=O)NC2=O)cc1F (stereo not given) | 59.93 |
| CCN1CCCC(c2c(-c3ccccc3)ncn2Cc2cccnc2)C1 (stereo not given) | -17.04 |
| Cn1cc(CN2CCOC(c3cccc(-c4cncnc4)n3)C2)cn1 (stereo not given) | 0.12 |
| CN(Cc1cccc(OC(F)(F)F)c1)C(=O)c1cnsn1 | 10.1 |
| CCOC(=O)CSc1ccc(-c2nc(C)no2)cn1 | 70.75 |
| CCN(CCO)C(=O)C1CCC(=O)N(Cc2cccc(OC)c2)C1 (stereo not given) | 53.61 |
| Fc1ccc(CN2CCC3(CCCN(c4nncs4)C3)C2)cc1 (stereo not given) | 3 |
| CCOc1ccc(Cl)c(C(=O)N(C)C)n1 | -23.4 |

| Compound | INHIBITION [%] |
| --- | --- |
| CS(=O)(=O)N1C[C@H](C(=O)Nc2cccnc2)[C@@H]2CCO[C@@H]2C1 | 51.27 |
| CNC(=O)COC1COC2(CCN(c3ccc(C#N)cc3)CC2)C1 (stereo not given) | 14.97 |
| c1cc(-c2nn3c(CN4CCOCC4)nnc3s2)ccn1 | 2.88 |
| CCn1nccc1CN(C)C(=O)Cn1nc(C)cc1C | -47.19 |
| COc1cc(C)nc(N2CCN(C(=O)CN(C)C(C)C)CC2)n1 | 10.22 |
| Fc1ccc(Cc2cnc(C3CCCN3)cn2)cc1 (stereo not given) | -2.89 |
| O=C(COc1cccnc1)NCc1nncn1C1CCCCC1 | 57.75 |
| Cc1n[nH]c(C)c1CCCN(C)Cc1c[nH]nc1-c1ccc(F)cc1 | -87.47 |
| Cc1cccc(-c2nc(CN3CCc4c(ncn4C)C3)no2)c1 | 14.82 |
| c1cnc(N2CC3(CCN(C4CCOCC4)CC3)c3ccccc32)nc1 | -23.45 |
| CS(=O)(=O)NCC1CCCN(C(=O)Nc2cccc3ccccc23)C1 (stereo not given) | 58.93 |
| NC(=O)CCNC(=O)C1(N2CCCCC2)Cc2ccccc2C1 | 14.19 |
| Cc1cc(C(=O)N2CCCC(c3noc(C)n3)C2)[nH]n1 (stereo not given) | 45.75 |
| Cc1cc(-c2nnn(CCNS(C)(=O)=O)n2)ccc1F | 69.72 |
| CN(Cc1ccncc1)CC(c1cccs1)N1CCOCC1 (stereo not given) | -10.66 |
| O=C(Cn1cc(C(=O)O)ccc1=O)Nc1ccc(Cl)cc1F | 33.23 |
| Cn1nc(C(=O)N2CCCC(n3cncn3)C2)ccc1=O (stereo not given) | 8.06 |
| Cc1ccc(NC(=O)C2CSCN2C(=O)c2cccnc2)c(C)c1 (stereo not given) | -0.12 |
| O=C(c1cccc(OC2CCCC2)c1)N1CCCC(n2cncn2)C1 (stereo not given) | 27.55 |
| CC(NC(=O)Cn1cccn1)c1ccc2c(c1)OCCO2 (stereo not given) | 21.39 |
| OC[C@H]1CN(Cc2c(Cl)cncc2Cl)C[C@H]1CN1CCCCCC1 | -34.9 |
| Cc1ccc(CN2Cc3c(C(=O)N(C)C)nn(C)c3C2)s1 | -35.2 |

| Compound | INHIBITION [%] |
| --- | --- |
| Cc1nc(C2CCCN(C(=O)CCn3ccccc3=O)C2)no1 (stereo not given) | 47.23 |
| CN1CC(C(=O)NCc2ccnc(-n3cccn3)c2)CC1=O (stereo not given) | 67.99 |
| Fc1ccc(CCC2CCCN(Cc3c[nH]cn3)C2)c(F)c1 (stereo not given) | -20.35 |
| CCN(CC)CCn1c(NC(=O)c2scnc2C)nc2ccccc21 | -34.06 |
| CCC1=NC(SCC(=O)c2ccccc2)c2cc(CC)sc2N1 (stereo not given) | 63.79 |
| COCc1cc(N(C)Cc2cnccn2)nc(C(C)(C)C)n1 | 10.03 |
| N#CCCn1nc(C(F)(F)F)c2c1CCC2 | 10.83 |
| CC(C)c1cncnc1N1CC[C@H](N2CCOCC2)[C@H](CCCO)C1 | 68.36 |
| CC(NC(=O)c1ccc(Cl)cc1)c1nnc(SCC(N)=O)n1C (stereo not given) | 14.46 |
| CN(Cc1ncc[nH]1)CC(c1cccs1)N1CCOCC1 (stereo not given) | 62.46 |
| Cc1cn[nH]c1C1CCCCN1C(=O)CCc1c(C)n[nH]c1C (stereo not given) | 5.34 |
| Fc1ccc(F)c(CN2CCC(c3cc4ncccc4cn3)CC2)c1 | -20.28 |
| O=C(c1ccccc1OCC1CC1)N1CCCC1Cn1cccn1 (stereo not given) | -12.5 |
| Cc1ccc(C(=O)NC2CCCN(S(C)(=O)=O)C2)c(=O)[nH]1 (stereo not given) | -34.79 |
| Cc1csc(CNC(=O)NC(C)c2ccc3c(c2)OCCO3)n1 (stereo not given) | 39.83 |
| COc1c(C2CCCN2Cc2nc(C3CC3)no2)c(C)nn1C (stereo not given) | -13.46 |
| CCc1ccccc1C(=O)NS(=O)(=O)CCCC#N | -32.8 |
| COc1ccc([C@@H]2CN(Cc3ccncc3)C[C@H]2c2cc[nH]n2)cc1 | -128.75 |
| Cc1cnc(C)c(N2CC[C@H](N3CCOCC3)[C@H](CCCO)C2)n1 | 37.87 |
| COC1CCN(CCNC(=O)NCC(C)c2cccc(C)c2)CC1 (stereo not given) | 38.83 |
| CC(NC(=O)CCn1cccn1)c1ccc2c(c1)OCCO2 (stereo not given) | -17.31 |
| Cn1cc(CN2CCCC(CCc3ccc(F)cc3F)C2)cn1 (stereo not given) | 69.71 |
